PubChem BioAssay
The source made the active and inactive calls.

Assay: yeast growth modulation, basal conditions, primary screen, YJM789 clinical isolate, OD600, 24 h (AID 1089);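 also: growth of clinical yeast isolate S. cerevisiae YJM 789 seeded 1000 cells per well; test concentration not given here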
Conditions: S. cerevisiae YJM789 growth, higher = more signal, called active from +8 up or from −8 down

SMILES	z-score
C[C@@]1([C@@H](NS(=O)(=O)c2cccc3cccnc23)c2ccc(-c3ccccc3)cc2)C[C@H]1C1CCCCC1	0.523 (inactive)
O=C1O[C@H](c2ccccc2)[C@H](c2ccccc2)N2[C@H]1[C@@H](C(=O)N1CCN(c3ncccn3)CC1)[C@]1(C(=O)Nc3ccc(C#CC4(O)CCCCCC4)cc31)[C@H]2c1ccc(O)cc1	0.736 (inactive)
C=CCC(OC(C)=O)[C@@H]1[C@@H](N(Cc2ccc(-c3ccccc3)cc2)C(=O)Cc2ccc(OC)cc2)c2cc(OCCCO)ccc2N1C(=O)c1ccc2ccccc2c1 (stereo not given in full)	-0.675 (inactive)
O=C(NC1CC1)[C@@H]1c2ccccc2C(=O)N(C2CCCCC2)[C@H]1c1ccc(CO)cc1	0.116 (inactive)
COC(=O)[C@@]1(Cc2ccccc2)[C@H]2c3cc(C(=O)N(C)C)n(Cc4nc5ccccc5[nH]4)c3C[C@H]2CN1C(=O)c1ccccc1	-0.895 (inactive)
C=CCOC(=O)[C@@H]1[C@H]2C(=O)O[C@H](c3ccccc3)[C@H](c3ccccc3)N2[C@H](c2ccc(OCCOC(=O)[C@@H]3C[C@@H]4C(=O)N[C@@H](CC(C)C)C(=O)N4[C@@H]3c3ccc(O)cc3)cc2)[C@@]12C(=O)Nc1ccc(I)cc12	-0.677 (inactive)
COCCOC(=O)N1C(=O)[C@@]2(c3cc(C#CCNC(N)=O)ccc31)[C@H](C(N)=O)[C@H]1C(=O)O[C@H](c3ccccc3)[C@H](c3ccccc3)N1[C@@H]2c1ccc(O)cc1	0.898 (inactive)
C=CCNC(=O)[C@H]1[C@@H]2C(=O)O[C@@H](c3ccccc3)[C@@H](c3ccccc3)N2[C@@H](c2ccc(OCCO)cc2)[C@]12C(=O)Nc1ccc(C#Cc3ccc(OC)cc3)cc12	3.23 (inactive)
CN1C(=O)C2C=CC(C(O)c3ccc(I)cc3)N(N(c3ccccc3)c3ccccc3)C2C1=O (stereo not given)	0.413 (inactive)
Cc1ccc(S[C@]2(C(=O)NCc3ccccc3)CC(=O)N(Cc3ccccc3Cl)[C@@H]2c2ccc(CO)cc2)cc1	0.373 (inactive)
C[C@]1(C(=O)O)c2ccccc2C(=O)N(Cc2cc(C(F)(F)F)cc(C(F)(F)F)c2)[C@H]1c1ccc(CO)cc1	0.652 (inactive)
COC(=O)C(CC#Cc1ccc2c(c1)[C@]1(C(=O)N2)[C@H](C(N)=O)[C@H]2C(=O)O[C@H](c3ccccc3)[C@H](c3ccccc3)N2[C@@H]1c1ccccc1OCCO)C(=O)OC	2.79 (inactive)
COC(=O)[C@@]1(Cc2ccc(F)cc2)[C@H]2c3cc(C(=O)N(C)C)n(Cc4ccc(C(F)(F)F)nc4)c3C[C@H]2CN1C(=O)c1ccccc1	0.538 (inactive)
CCN1C(=O)C2CC(=O)C3C(CN(S(=O)(=O)c4ccc(C)cc4)C3c3ccc(C)cc3)C2C1=O (stereo not given)	-0.01 (inactive)
C=C[C@H](OC)[C@@H](O)c1ccc(OC)c(O)c1	0.0615 (inactive)
CCCCCN1CC=CC23O[C@@H]4/C=C\CCCOC(=O)C4[C@H]2C(=O)N(CCCCCO)[C@@H]3C1=O (stereo not given in full)	-0.557 (inactive)
CC(C)C[C@H]1NC(=O)CNC(=O)[C@@]23C(=O)N[C@@H](Cc4ccccc4)C2[C@H](C)[C@@]2(C)O[C@H]2C3/C=C/C/C=C\CNC1=O (stereo not given in full)	-0.599 (inactive)
C=CCNC(=O)[C@@H]1[C@H]2C(=O)O[C@H](c3ccccc3)[C@H](c3ccccc3)N2[C@H](c2ccc(OCCO)cc2)[C@@]12C(=O)Nc1ccc(C#CCNC(N)=O)cc12	0.696 (inactive)

SMILES	z-score
CC(C)[Si](C#Cc1ccccc1)(O[C@H](c1ccccc1)c1cn(Cc2ccccc2)nn1)C(C)C	-1.94 (inactive)
C=C(C(=O)CC[C@@H](OC(=O)c1cccnc1)c1cccc(OCCO)c1)C(C)C	-1.11 (inactive)
CCCCN1CC=CC23O[C@@H]4/C=C\CCC(C)OC(=O)C4[C@H]2C(=O)N(CCO)[C@@H]3C1=O (stereo not given in full)	-1.64 (inactive)
O=C/C=C/c1ccc(-c2ccccc2)cc1	-25.4 (active)
COc1cc(CO)cc(I)c1O[C@H]1C=C(C(=O)NCCO)C[C@@H](N(CCN2CCOCC2)C(=O)C2CCCO2)[C@@H]1O (stereo not given in full)	0.383 (inactive)
CC(C)C[C@@H]1NC(=O)[C@H]2C[C@@H](C(=O)O)[C@@H](c3cccc(OCCO)c3)N2C1=O	0.395 (inactive)
COc1cc(Cc2cc3c(c(CCc4ccccc4)n2)[Si](C(C)C)(C(C)C)O[C@H]3c2ccccc2)cc(OC)c1OC	-2.28 (inactive)
C=CCNC(=O)[C@@H]1[C@H]2C(=O)O[C@H](c3ccccc3)[C@H](c3ccccc3)N2[C@H](c2ccc(O)cc2)[C@@]12C(=O)Nc1ccc(C#CC3=CCCCC3)cc12	1.03 (inactive)
Cc1cccc([C@H]2C[C@H]3C(Br)=C[C@@]2(CO)C(=O)[C@]32CO2)c1	-1.54 (inactive)
COCCOC(=O)N1C(=O)[C@@]2(c3cc(C#CCCO)ccc31)[C@H](C(=O)N1CCN(c3ncccn3)CC1)[C@H]1C(=O)O[C@H](c3ccccc3)[C@H](c3ccccc3)N1[C@@H]2c1ccc(OCCO)cc1	2.26 (inactive)
COC(=O)[C@H](Cc1ccccc1)N1CC(C)(OC)O[C@@H](Cc2ccccc2)[C@H]1/C=C/C1CC1 (stereo not given in full)	0.0394 (inactive)
CCOC(=O)C1=CCC(c2ccncc2)N(S(=O)(=O)c2ccc(C)cc2)C1 (stereo not given)	-2.24 (inactive)
COC(=O)[C@@]1(Cc2ccc(F)cc2)[C@H]2c3cc(C(=O)N4CCCC4)n(Cc4ccc(C(F)(F)F)nc4)c3C[C@H]2CN1C(=O)c1ccccc1	-0.368 (inactive)
COCCOC(=O)N1C(=O)[C@@]2(c3cc(C#CCNC(N)=O)ccc31)[C@H](c1ccccc1OCCO)N1[C@H](c3ccccc3)[C@H](c3ccccc3)OC(=O)[C@H]1[C@@H]2C(=O)N1CCCCCCC1	0.221 (inactive)
CCCCC(=C=CC[C@@H](O)c1ccccc1OCCO)C[C@@H](O)c1ccccn1	0.0466 (inactive)
O=C(NCC(F)(F)F)[C@@H]1c2ccccc2C(=O)N(Cc2cc(C(F)(F)F)cc(C(F)(F)F)c2)[C@H]1c1ccc(CO)cc1	0.338 (inactive)
CC(CO)N1C(=O)[C@@H]2[C@H]3C(=O)OCC=C[C@H]3OC23C=CCN(c2ccc4ccccc4c2)C(=O)[C@@H]13 (stereo not given in full)	-0.112 (inactive)
